Experimental data reported in PubChem BioAssay (NCATS).
Records with an inconclusive call do not appear. Where a call stands in place of a potency, no number is given. Calls of active or inactive are those of the source. Unless noted, the call rests on the fitted dose curve; in most records, active means well fitted curve in the direction sought with a large enough effect; inconclusive means small, poorly fitted or top-dose-only effect, or another doubt; inactive means no such curve, though single readings can be large; an effect the other way counts as inactive or inconclusive.

How the values were obtained:
[1] = molecular target: Cytochrome P450 3A4 (Homo sapiens) (UniProt P08684); experiment: qHTS Assay for Inhibitors and Substrates of Cytochrome P450 3A4 (AID 884); further: nearly all actives have a fitted effect of over 50% in size; further: potency means the concentration at half of the fitted maximal effect
Chain of Cytochrome P450 3A4 (Homo sapiens) (P08684 whole entry, looked up): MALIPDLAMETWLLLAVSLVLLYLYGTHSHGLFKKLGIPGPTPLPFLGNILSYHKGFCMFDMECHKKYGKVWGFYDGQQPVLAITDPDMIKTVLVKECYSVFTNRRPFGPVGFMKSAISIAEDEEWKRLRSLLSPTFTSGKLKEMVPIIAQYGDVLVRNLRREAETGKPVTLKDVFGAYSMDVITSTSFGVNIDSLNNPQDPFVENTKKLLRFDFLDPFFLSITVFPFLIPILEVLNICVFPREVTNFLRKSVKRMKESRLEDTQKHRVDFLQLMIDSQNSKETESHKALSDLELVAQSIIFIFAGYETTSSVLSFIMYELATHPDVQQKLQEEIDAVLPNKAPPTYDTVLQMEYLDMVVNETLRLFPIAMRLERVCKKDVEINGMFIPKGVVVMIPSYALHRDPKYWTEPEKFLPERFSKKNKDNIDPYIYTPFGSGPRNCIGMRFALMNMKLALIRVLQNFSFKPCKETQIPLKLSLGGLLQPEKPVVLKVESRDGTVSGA
Procedure, shortened: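 Luminescent readout of luciferin produced by CYP3A4 (20 nM) dealkylation of Luciferin-PPXE, 25 uM (its KM). NADPH-driven reaction ran 60 min at RT after 10 min compound preincubation; data scaled to 57 uM ketoconazole as 100% inhibition.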

[2] = molecular target: Cytochrome P450 3A4 (Homo sapiens) (UniProt P08684); experiment: qHTS Assay for Activators of Cytochrome P450 3A4 (AID 885); further: nearly all actives have a fitted effect of over 65% in size; further: potency means the concentration at half of the fitted maximal effect
Procedure, shortened: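 Luminescent readout of luciferin formed from 25 uM Luciferin-PPXE (KM level) by 20 nM CYP3A4 in 200 mM KPO4, with 60 min NADPH-driven reaction at room temperature after 10 min compound exposure. Ketoconazole (57 uM) defined 100% inhibition.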

[3] = Primary qHTS for small molecule stabilizers of the endoplasmic reticulum resident proteome: Secreted ER Calcium Modulated Protein (SERCaMP) assay (AID 1508630)
Procedure, shortened: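 The SH-SY5Y reporter protocol was run at 3 concentrations up to 38.3 uM (primary) or 11 concentrations (follow-up): 16 h compound, 100 nM thapsigargin for 4 h, then extracellular luciferase luminescence.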

[4] = Confirmation and Secondary Assay for Modulators of Hemoglobin Beta Chain Splicing at IVS2 654 locus (AID 910);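 further: HeLa cells stably carrying EGFP split by mutant beta-globin IVS2-654 intron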
Procedure, shortened: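 HeLa cells stably expressing EGFP interrupted by β-globin IVS2-654 intron, seeded overnight in Opti-MEM/2% FCS, then treated 2 days at 37 °C. Restored splicing read as total peak GFP intensity per well by laser scanning cytometry (488 nm excitation, 500–520 nm emission); 500 nM antisense PNA as control.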

[5] = Confirmation and Secondary Assay for Modulators of Hemoglobin Beta Chain Splicing at IVS2 705 locus (AID 930);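 further: HeLa cells stably expressing the EGFP-705 splicing reporter; GFP fluorescence per well restored by corrected splicing of the IVS2-705 intron in EGFP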
Procedure, shortened: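 Per-well GFP, captured at 1 x 8 µm resolution with 488 nm excitation, served as the read-out for HeLa EGFP-705 cells incubated 2 days with test compound versus DMSO.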

[6] = qHTS Assay for Lipid Storage Modulators (AID 1519; calls by dose curve); details: Drosophila S3 cells, BODIPY lipid droplet/cell ratio, laser cytometry, cells loaded with oleic acid; for activity change, negative = inhibition: at 57.5 µM (top of the series)
Procedure, shortened: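 Cells seeded at 5,000 per well were treated with compounds over a concentration series and loaded with oleic acid (400 uM, as added). Lipid droplet fluorescence (488 nm excitation, 500-530 nm channel) was read by laser-scanning cytometry and normalized to 20 uM Triacsin C.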

[7] = molecular target: Ubiquitin carboxyl-terminal hydrolase 1 (Homo sapiens) (UniProt O94782); experiment: Inhibitors of USP1/UAF1: Pilot qHTS (AID 504865); further: nearly all actives have a fitted effect of over 35% in size; further: potency means the concentration at half of the fitted maximal effect;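 on activity change, negative = inhibition: rhodamine fluorescence freed from ubiquitin-rhodamine substrate followed over time; top concentration of the series differs between compounds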
Chain of Ubiquitin carboxyl-terminal hydrolase 1 (Homo sapiens) (O94782 whole entry, looked up): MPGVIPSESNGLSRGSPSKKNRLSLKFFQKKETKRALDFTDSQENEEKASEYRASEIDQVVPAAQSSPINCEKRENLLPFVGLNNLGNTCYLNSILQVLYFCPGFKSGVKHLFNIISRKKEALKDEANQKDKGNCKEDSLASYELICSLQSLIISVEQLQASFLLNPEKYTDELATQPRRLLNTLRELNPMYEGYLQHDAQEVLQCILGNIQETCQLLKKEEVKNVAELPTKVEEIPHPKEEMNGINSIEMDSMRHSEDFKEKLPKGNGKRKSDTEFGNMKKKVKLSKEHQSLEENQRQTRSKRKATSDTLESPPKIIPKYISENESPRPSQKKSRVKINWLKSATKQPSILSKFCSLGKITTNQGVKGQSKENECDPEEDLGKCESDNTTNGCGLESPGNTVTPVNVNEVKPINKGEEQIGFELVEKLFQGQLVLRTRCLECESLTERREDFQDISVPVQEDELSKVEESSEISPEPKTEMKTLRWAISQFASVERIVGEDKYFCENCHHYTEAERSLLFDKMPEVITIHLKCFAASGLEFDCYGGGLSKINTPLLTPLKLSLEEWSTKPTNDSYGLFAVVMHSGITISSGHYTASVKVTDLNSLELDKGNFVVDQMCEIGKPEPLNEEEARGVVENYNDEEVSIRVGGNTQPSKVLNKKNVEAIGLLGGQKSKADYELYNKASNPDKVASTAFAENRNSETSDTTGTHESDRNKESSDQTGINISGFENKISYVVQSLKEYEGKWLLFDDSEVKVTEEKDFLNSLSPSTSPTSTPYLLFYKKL
Procedure, shortened: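 In 50mM HEPES pH 7.8 containing 0.5mM EDTA, 1mM TCEP, 0.1 mg/ml BSA and 0.01% Tween-20, 1nM USP1/UAF1 is exposed to compound for 15 min, then Ub-Rho (150nM final) is added and fluorescence is read over time.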

[8] = molecular target: Cytochrome P450 2D6 (Homo sapiens) (UniProt P10635); experiment: Cytochrome P450 family 2 subfamily D member 6 (CYP2D6) small molecule antagonists: luciferase biochemical (cell-free) qHTS assay (AID 1645840; active means well fitted curve in the direction sought with a large enough effect in the repeat runs; an effect the other way counts as inactive or inconclusive; further: nearly all actives have a fitted effect of over 55% in size)
Procedure, shortened: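 P450-Glo CYP2D6 system: proluciferin substrate converted by enzyme to luciferin, read by luminescence proportional to activity. Enzyme-substrate mix with compound 10 min at room temperature, then NADPH regeneration 1 h before detection reagent.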

[9] = molecular target: Cytochrome P450 1A2 (Homo sapiens) (UniProt P05177); experiment: p450-cyp1a2 (AID 410; calls by dose curve; further: potency means the concentration at half of the fitted maximal effect)
Chain of Cytochrome P450 1A2 (Homo sapiens) (P05177 whole entry, looked up): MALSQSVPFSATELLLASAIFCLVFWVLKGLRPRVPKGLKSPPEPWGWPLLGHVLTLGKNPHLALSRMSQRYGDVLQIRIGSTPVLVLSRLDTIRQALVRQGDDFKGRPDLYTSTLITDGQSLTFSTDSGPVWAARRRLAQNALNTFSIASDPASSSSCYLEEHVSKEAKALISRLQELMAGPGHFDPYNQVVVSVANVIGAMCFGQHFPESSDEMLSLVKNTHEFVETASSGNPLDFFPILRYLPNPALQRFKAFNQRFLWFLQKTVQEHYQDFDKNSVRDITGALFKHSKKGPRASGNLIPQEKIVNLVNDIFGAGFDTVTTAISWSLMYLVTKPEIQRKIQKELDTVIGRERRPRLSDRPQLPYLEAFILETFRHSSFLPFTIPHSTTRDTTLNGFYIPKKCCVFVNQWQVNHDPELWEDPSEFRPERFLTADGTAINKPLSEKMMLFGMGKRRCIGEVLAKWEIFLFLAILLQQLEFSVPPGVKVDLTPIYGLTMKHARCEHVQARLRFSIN
Procedure, shortened: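 20nM CYP1A2, 100uM Luciferin-ME (=Km), 100mM KPO4; cpd 10 min RT; +NADPH regen, 60 min RT; stop/detect 20 min; luminescence. Normalized to furafylline 57 uM = full inhibition.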

[10] = molecular target: Glucocorticoid receptor (Homo sapiens) (UniProt P04150); experiment: GR-GFP Redistribution (AID 450;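 active means compounds whose dose series gives a full or clear partial fitted curve of increased nuclear translocation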; further: potency means the concentration at half of the fitted maximal effect); details: U2OS GR-GFP nuclear translocation, laser cytometry, 2 h
Chain of Glucocorticoid receptor (Homo sapiens) (P04150 whole entry, looked up, the tested form may be a part): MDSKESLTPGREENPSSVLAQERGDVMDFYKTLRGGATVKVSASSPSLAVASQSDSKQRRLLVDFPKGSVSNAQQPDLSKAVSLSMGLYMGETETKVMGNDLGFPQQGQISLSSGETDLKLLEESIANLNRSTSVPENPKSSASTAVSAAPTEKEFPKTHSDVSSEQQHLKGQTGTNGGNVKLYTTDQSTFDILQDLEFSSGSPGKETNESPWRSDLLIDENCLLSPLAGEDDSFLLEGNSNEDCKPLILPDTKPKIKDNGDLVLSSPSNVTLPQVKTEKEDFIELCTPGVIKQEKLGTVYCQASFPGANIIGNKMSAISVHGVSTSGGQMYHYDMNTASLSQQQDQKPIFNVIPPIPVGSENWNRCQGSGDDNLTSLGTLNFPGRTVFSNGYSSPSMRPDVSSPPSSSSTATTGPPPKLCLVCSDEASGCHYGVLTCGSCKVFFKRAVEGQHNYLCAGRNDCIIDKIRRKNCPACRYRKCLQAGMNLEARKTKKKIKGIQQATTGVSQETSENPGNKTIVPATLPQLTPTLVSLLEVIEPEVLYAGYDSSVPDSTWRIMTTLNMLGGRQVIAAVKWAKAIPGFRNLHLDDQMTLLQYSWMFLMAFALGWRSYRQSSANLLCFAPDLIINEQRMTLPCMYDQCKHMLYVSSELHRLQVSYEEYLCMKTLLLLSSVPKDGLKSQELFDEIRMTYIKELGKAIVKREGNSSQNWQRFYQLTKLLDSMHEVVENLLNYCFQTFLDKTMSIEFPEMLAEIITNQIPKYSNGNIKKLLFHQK

[11] = molecular target: Glucocorticoid receptor (Homo sapiens) (UniProt P04150); experiment: GR-EFC Redistribution (AID 451; calls by dose curve; further: potency means the concentration at half of the fitted maximal effect); details: CHO-K1 GR-EFC translocation, beta-gal luminescence, 2 h
Procedure, shortened: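 CHO-K1 cells expressing nuclear EA and GR-ED fragments of b-gal; compounds titrated up to 46 uM final, 2 h at 37 C. GR nuclear translocation read as complemented b-gal luminescence after 1 h RT detection.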

[12] = molecular target: Mitogen-activated protein kinase 10 (Mus musculus) (UniProt Q61831); experiment: JNK3 AlphaScreen Assay (AID 530; active means well fitted curve in either direction with a large enough effect, not every such curve was filed as active;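 further: kinase came from lysate of stimulated human HepG2 cells; signal reports phosphorylation of biotinylated GST-cJun 1-79 at Ser73 with 10 µM ATP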)
Procedure, shortened: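 HepG2 lysate (IL-1b/TNFa pre-activated) + biotin-GST-cJun 1-79 + anti-pSer73 cJun; cpd titration, 15 min RT; ATP 10 uM start; Tris pH 7.6, MgCl2, DTT, vanadate; beads in EDTA buffer; AlphaScreen.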

[13] = molecular target: DNA dC->dU-editing enzyme APOBEC-3G (Homo sapiens) (UniProt Q9HC16); experiment: qHTS for inhibitors of Vif-A3G interactions: Validation (AID 588379)
Chain of DNA dC->dU-editing enzyme APOBEC-3G (Homo sapiens) (Q9HC16 whole entry, looked up): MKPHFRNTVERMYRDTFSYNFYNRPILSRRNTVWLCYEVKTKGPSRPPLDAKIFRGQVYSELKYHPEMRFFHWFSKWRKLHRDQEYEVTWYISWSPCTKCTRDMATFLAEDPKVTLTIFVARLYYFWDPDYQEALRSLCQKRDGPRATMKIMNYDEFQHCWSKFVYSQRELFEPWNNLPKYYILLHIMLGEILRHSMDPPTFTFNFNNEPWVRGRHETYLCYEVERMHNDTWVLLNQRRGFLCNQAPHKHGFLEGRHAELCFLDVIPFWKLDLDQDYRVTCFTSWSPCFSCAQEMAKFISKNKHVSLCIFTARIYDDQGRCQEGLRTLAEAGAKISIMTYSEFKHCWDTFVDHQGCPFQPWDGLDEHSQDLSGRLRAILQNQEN
Procedure, shortened: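 Yellow fluorescence (Ex 488, Em 500-530) of Vif-coexpressing HeLa A3G-eYFP cells, scanned by Acumen cytometer, reports blocked A3G degradation. Cells plated at 700/well overnight at 37 deg C before compound addition, then a further overnight compound incubation at 37 deg C.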

[14] = molecular target: Rap guanine nucleotide exchange factor 3 (Homo sapiens) (UniProt O95398); experiment: Confirmatory qHTS for antagonist of cAMP-regulated guanine nucleotide exchange factor 3 (EPAC1) (AID 1645880); further: nearly all actives have a fitted effect of over 55% in size
Chain of Rap guanine nucleotide exchange factor 3 (Homo sapiens) (O95398 whole entry, looked up): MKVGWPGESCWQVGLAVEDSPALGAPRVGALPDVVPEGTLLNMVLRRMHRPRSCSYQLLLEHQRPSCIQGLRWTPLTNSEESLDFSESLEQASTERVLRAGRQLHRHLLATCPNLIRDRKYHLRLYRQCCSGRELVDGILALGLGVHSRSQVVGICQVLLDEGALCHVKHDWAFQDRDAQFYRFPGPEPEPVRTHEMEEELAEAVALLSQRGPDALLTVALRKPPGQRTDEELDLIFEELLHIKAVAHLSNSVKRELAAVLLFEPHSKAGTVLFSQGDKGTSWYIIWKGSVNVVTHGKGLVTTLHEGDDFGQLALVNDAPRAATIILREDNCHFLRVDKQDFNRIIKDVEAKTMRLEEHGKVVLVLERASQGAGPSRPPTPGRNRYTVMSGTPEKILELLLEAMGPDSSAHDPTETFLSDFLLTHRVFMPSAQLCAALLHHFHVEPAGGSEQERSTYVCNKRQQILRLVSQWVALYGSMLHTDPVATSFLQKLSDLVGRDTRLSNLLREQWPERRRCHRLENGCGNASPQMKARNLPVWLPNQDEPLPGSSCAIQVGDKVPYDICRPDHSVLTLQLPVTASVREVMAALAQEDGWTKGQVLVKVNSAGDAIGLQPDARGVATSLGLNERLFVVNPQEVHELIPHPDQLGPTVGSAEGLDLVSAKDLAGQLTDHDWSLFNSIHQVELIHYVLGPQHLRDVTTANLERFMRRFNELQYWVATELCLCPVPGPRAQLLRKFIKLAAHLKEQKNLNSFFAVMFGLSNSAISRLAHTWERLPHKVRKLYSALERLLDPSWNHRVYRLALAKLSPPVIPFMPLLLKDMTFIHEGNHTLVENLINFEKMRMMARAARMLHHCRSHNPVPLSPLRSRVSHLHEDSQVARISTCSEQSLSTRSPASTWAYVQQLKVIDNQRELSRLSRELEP
Procedure, shortened: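 Released BODIPY-GDP fluoresces less than Rap1-bound BODIPY-GDP; the signal is followed at 480/540 nm at 5-min intervals over 30 min, after 5 min at room temperature. Reactions contain 100 nM EPAC1, 250 nM RAP1B-BODIPY-GDP and 50 uM GDP; results are normalized to ATA and DMSO.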

[15] = molecular target: Rap guanine nucleotide exchange factor 3 (Homo sapiens) (UniProt O95398); experiment: Confirmatory qHTS for agonist of cAMP-regulated guanine nucleotide exchange factor 3 (EPAC1) (AID 1645881);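 further: EPAC1 catalysed release of BODIPY-GDP from Rap1B seen as fluorescence loss; nearly all actives have a fitted effect of over 75% in size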
[16] = molecular target: Rap guanine nucleotide exchange factor 4 (Homo sapiens) (UniProt Q8WZA2); experiment: Confirmatory qHTS for agonist of cAMP-regulated guanine nucleotide exchange factor 4 (EPAC2) (AID 1645884);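 further: nucleotide exchange releases bodipy-GDP from Rap1 and this lowers its fluorescence; nearly all actives have a fitted effect of over 65% in size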
Chain of Rap guanine nucleotide exchange factor 4 (Homo sapiens) (Q8WZA2 whole entry, looked up): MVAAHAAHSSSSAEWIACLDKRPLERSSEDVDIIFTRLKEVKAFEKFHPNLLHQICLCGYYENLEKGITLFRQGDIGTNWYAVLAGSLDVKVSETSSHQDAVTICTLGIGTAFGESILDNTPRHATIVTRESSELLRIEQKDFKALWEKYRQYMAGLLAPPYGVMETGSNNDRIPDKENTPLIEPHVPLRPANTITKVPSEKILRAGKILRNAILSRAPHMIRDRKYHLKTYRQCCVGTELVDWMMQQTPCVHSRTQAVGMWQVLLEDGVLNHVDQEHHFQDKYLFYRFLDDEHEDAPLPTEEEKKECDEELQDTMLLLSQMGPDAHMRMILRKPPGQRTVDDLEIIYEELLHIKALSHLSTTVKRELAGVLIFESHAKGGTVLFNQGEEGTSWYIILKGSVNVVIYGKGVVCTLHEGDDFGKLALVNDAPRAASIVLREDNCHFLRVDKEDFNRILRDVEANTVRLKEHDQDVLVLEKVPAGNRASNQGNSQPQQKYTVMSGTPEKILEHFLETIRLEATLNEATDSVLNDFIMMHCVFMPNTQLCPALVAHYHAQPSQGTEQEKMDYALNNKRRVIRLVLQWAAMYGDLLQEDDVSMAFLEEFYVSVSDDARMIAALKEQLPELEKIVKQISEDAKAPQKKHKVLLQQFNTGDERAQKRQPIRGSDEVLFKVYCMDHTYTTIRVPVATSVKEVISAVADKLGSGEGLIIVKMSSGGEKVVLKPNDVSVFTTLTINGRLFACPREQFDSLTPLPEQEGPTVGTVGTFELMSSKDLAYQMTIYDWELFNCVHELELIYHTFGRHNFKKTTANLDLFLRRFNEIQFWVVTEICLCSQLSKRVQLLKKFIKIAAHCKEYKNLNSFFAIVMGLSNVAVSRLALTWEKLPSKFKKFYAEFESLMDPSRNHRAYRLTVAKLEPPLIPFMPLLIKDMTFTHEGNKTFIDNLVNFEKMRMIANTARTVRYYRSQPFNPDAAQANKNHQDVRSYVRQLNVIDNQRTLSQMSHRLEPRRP

[17] = molecular target: Rap guanine nucleotide exchange factor 4 (Homo sapiens) (UniProt Q8WZA2); experiment: Confirmatory qHTS for antagonist of cAMP-regulated guanine nucleotide exchange factor 4 (EPAC2) (AID 1645885); further: nearly all actives have a fitted effect of over 25% in size
[18] = measured here: cell count channel max response
[19] = measured here: lipid channel max response

For `CC[C@@H]1Cn2c(c3nc(-c4ccccc4)nc-3n(C)c2=O)N1`, which Potency [1] is on record?
The Potency was “inactive”.

What about the Potency [2] of the same compound?
Its Potency is 12.6 µM (active).

What about the outcome [3] of the same compound?
The outcome was “inactive”.

Which results are given for `CCCCCC/C=C\CCCCCCCc1cccc(O)c1C(=O)O`?
Potency [1]: inactive; Potency [4]: inactive; outcome [5]: inactive; activity change, negative = inhibition [6]: 8.36% (inactive); max response [6, 18]: 7.08%; max response [6, 19]: 17.7%; Potency [7]: 79.4 µM (active); Potency [8]: inactive

What does the source list for `CN=C1N[C@H](c2ccccc2)N(c2ccccc2)S1`?
Potency [9]: 1.26 µM (active); Potency [10]: > 46 µM (inactive); Potency [11]: > 46 µM (inactive); Potency [12]: inactive; Potency [2]: inactive; Potency [7]: inactive; outcome [13]: inactive; outcome [3]: inactive

Which results are given for `O=[N+]([O-])c1cccc2c[nH]nc12`?
Potency [9]: 2.51 µM (active); Potency [11]: > 46 µM (inactive); Potency [12]: inactive; Potency [2]: inactive; outcome [13]: inactive; outcome [3]: inactive

Which Potency [1] does the source give for `CC1(C)C=CC(=O)[C@]2(C)C1CC(=O)[C@]1(C)C2CC[C@@]2(C)C(c3ccoc3)OC(=O)C3OC321` (some centres not stated) here?
The Potency was 2 µM (active).

And the Potency [2]?
The Potency was “inactive”.

And the Potency [4]?
Its Potency is “inactive”.

And the outcome [5]?
The outcome was “inactive”.

What about the activity change, negative = inhibition [6] of the same compound?
Its activity change, negative = inhibition is -11.5% (inactive).

What about the max response [6, 18] of the same compound?
Its max response is -7.57%.

And the max response [6, 19]?
Its max response is -18.1%.

What about the Potency [7] of the same compound?
The Potency was “inactive”.

What about the Potency [14] of the same compound?
The Potency was “inactive”.

And the Potency [15]?
The Potency was “inactive”.

And the Potency [16]?
The Potency was “inactive”.

What about the Potency [17] of the same compound?
Its Potency is “inactive”.
